{"source": "PubChem BioAssay (EPA / NIEHS)", "note": "Records with an inconclusive call do not appear. More than one record can exist for a structure, and the calls need not agree. The source made the active and inactive calls. Rule for the calls: active = hit-call score of the fitted dose curve at least 0.9, where 1 is the maximum; inconclusive = response in the unintended direction; inactive = score below 0.9."}
{"biological_target": "bovine Estrogen Receptor (ER), ESR1 (gene 407238) (UniProt P49884)", "sequence (P49884 whole entry, looked up)": "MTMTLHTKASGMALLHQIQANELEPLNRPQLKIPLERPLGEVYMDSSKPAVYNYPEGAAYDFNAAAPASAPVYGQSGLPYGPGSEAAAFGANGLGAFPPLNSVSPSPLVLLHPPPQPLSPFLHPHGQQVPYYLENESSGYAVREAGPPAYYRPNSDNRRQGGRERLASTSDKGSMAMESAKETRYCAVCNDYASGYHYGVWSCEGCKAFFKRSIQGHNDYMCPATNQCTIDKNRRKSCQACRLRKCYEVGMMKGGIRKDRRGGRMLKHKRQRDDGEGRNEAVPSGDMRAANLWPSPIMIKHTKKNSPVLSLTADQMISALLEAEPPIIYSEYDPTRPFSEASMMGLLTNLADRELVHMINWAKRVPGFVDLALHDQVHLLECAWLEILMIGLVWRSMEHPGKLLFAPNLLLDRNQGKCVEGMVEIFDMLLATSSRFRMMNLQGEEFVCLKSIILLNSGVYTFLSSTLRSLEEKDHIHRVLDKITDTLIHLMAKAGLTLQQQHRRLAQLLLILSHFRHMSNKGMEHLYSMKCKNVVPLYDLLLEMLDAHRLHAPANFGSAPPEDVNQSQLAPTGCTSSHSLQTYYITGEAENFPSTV", "test": "NVS_NR_bER: NovaScreen (NVS) Nuclear Receptor Binding Assay for bovine Estrogen Receptor (ER) (AID 2283345);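 note: actives lower the bound radioligand count which means they displace the ER ligand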", "protocol": "NVS_NR_bER is a biochemical, single-readout assay that uses extracted gene-proteins from Bovine uterine membranes in a tissue-based cell-free assay. Measurements were taken 18 hours after chemical dosing in a 96-well plate.NVS_NR_bER is one of one assay component(s) measured or calculated from the NVS_NR_bER assay. It is designed to make measurements of radioligand binding, a form of binding reporter, as detected with scintillation counting signals by Lysate-based radiodetection technology.Data from the assay component NVS_NR_bER was analyzed into 1 assay endpoint. This assay endpoint, NVS_NR_bER, was analyzed in the positive analysis fitting direction relative to DMSO as the negative control and baseline of activity. Using a type of binding reporter, loss-of-signal activity can be used to understand changes in the binding as they relate to the gene ESR1. Furthermore, this assay endpoint can be referred to as a primary readout, because the performed assay has only produced 1 assay endpoint. To generalize the intended target to other relatable targets, this assay endpoint is annotated to the nuclear receptor intended target family, where the subfamily is steroidal.\nBinding assays used specific radioligands (tritiated, iodinated) with non-radioactive competitive displacement ligands in agonist or antagonist protocols (as indicated) and various reference compounds and inhibitors to titrate specific binding to receptors and transporters. Most enzyme assays (CYPs, kinases, phosphatases, proteases, HDACs) used recombinant protein and specific substrates (fluorescence mostly, some colorimetric and radioactive) and inhibitors, followed by a biochemical separation of substrate and product. All assays for the biochemical HTS were initially run in duplicate at a single concentration (10 uM for CYP450 assays and 25 uM for all others). […] Each assay was run with positive and negative controls, and concurrent controls on every plate. The follow-up (secondary) screen tested active chemical-pairs in concentration series, as well as a few additional assays not tested in the primary screen, some selected negative inactives, and several cases re-run in the concentration series for confirmatory purposes."}
{"smiles": "C#C[C@]1(O)CC[C@H]2[C@@H]3CCc4cc(OC)ccc4[C@H]3CC[C@@]21C", "AC50": "0.0305 µM (active)"}
{"smiles": "CCCCCCCCCCCCCCCC[N+](C)(C)Cc1ccccc1", "outcome": "inactive"}
{"smiles": "C(=C(c1ccccc1)c1ccccc1)c1ccccc1", "outcome": "inactive"}
{"smiles": "Nc1ccc([N+](=O)[O-])cc1O", "outcome": "inactive"}
{"smiles": "CCN(CC)c1ccc2c(C)cc(=O)oc2c1", "outcome": "inactive"}
{"smiles": "c1ccc(B(c2ccccc2)c2ccccc2)cc1", "outcome": "inactive"}
{"smiles": "Oc1ccc(Nc2ccccc2)cc1", "AC50": "25 µM (active)"}
{"smiles": "CC(Cc1ccc(O)c(O)c1)C(C)Cc1ccc(O)c(O)c1", "note": "(stereo not drawn)", "AC50": "11.1 µM (active)"}
{"biological_target": "chimpanzee Androgen Receptor (AR), AR (gene 747460) (UniProt O97775)", "sequence (O97775 whole entry, looked up)": "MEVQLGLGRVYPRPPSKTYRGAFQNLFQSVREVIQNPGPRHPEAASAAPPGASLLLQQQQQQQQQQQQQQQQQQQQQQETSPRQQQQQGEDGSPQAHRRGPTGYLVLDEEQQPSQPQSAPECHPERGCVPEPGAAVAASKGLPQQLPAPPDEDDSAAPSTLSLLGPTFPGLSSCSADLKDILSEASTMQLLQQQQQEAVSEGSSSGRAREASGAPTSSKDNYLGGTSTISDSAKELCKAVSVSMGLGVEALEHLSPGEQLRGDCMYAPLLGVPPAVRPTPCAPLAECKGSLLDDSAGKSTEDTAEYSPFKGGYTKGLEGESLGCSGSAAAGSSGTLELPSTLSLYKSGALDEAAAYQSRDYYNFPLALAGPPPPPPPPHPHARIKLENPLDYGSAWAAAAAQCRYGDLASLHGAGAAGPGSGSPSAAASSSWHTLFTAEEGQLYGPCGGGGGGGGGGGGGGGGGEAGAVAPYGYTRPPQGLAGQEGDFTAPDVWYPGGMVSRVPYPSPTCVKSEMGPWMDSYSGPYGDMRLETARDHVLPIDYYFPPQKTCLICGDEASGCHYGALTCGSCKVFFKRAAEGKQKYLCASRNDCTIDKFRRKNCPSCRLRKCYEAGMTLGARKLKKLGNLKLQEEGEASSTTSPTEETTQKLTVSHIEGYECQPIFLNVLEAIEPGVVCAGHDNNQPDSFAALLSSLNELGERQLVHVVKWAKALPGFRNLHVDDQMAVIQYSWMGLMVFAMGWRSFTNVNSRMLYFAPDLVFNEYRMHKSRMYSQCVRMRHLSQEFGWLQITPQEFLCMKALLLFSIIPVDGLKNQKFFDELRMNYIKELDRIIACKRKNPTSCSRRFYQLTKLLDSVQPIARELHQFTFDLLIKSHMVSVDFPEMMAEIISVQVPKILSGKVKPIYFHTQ", "test": "NVS_NR_cAR: NovaScreen (NVS) Nuclear Receptor Binding Assay for chimpanzee Androgen Receptor (AR) (AID 2283346);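 note: a loss of bound radioligand signal versus DMSO counts as binding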", "procedure,_shortened": "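Cell-free competition binding with insect-cell (Sf9/Sf21) extracted chimpanzee AR; scintillation signal from lysate at 72 h. Screened in duplicate at 25 uM, then concentration-response for actives; fitting relative to DMSO.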"}
{"smiles": "C#C[C@]1(O)CC[C@H]2[C@@H]3CCc4cc(OC)ccc4[C@H]3CC[C@@]21C", "AC50": "3.99 µM (active)"}
{"smiles": "CC(=O)Nc1ccc(N=Nc2cc(C)ccc2O)cc1", "outcome": "inactive"}
{"smiles": "CCN(Cc1cccc(S(=O)(=O)O)c1)c1ccc(C(=C2C=CC(=[N+](CC)Cc3cccc(S(=O)(=O)O)c3)C=C2)c2ccc(O)cc2S(=O)(=O)[O-])cc1", "AC50": "13.2 µM (active)"}
{"smiles": "CCN(CC)c1ccc2c(C)cc(=O)oc2c1", "AC50": "5 µM (active)"}
{"smiles": "CCCCCCC(C)OC(=O)CCCCC(=O)OC(C)CCCCCC", "note": "(stereo not drawn)", "outcome": "inactive"}
{"smiles": "c1ccc(B(c2ccccc2)c2ccccc2)cc1", "AC50": "17.5 µM (active)"}
{"biological_target": "Estrogen receptor (Homo sapiens) (UniProt P03372)", "sequence (P03372 whole entry, looked up, the tested form may be a part)": "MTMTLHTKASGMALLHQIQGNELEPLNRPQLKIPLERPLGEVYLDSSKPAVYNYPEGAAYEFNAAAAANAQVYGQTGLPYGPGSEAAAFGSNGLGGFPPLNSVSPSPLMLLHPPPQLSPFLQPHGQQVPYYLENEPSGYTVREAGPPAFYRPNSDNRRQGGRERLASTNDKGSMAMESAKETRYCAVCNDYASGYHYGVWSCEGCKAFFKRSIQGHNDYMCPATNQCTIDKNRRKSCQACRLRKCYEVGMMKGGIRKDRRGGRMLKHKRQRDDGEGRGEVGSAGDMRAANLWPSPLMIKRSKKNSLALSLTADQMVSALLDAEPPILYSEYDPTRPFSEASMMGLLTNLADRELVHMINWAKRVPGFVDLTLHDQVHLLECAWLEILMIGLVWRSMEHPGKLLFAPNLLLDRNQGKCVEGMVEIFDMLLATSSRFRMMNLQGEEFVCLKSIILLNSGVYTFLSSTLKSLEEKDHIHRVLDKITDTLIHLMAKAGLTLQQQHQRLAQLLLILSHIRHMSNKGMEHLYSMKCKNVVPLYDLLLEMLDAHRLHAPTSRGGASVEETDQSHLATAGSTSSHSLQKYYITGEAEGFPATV", "test": "NVS_NR_hER: NovaScreen (NVS) Nuclear Receptor Binding Assay for human Estrogen Receptor (ER) (AID 2283348)", "procedure,_shortened": "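Scintillation signal from bound radioligand was measured 18 hours after chemical addition to cell-free MCF7 protein extracts, with DMSO as baseline. Activity was scored as signal loss; compounds ran first at 25 uM in duplicate.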"}
{"smiles": "C#C[C@]1(O)CC[C@H]2[C@@H]3CCc4cc(OC)ccc4[C@H]3CC[C@@]21C", "AC50": "0.00229 µM (active)", "outcome": "inactive"}
{"smiles": "CCCCCCCCCCCCCCCC[N+](C)(C)Cc1ccccc1", "outcome": "inactive"}
{"smiles": "CCCCC(CC)COP(=O)(O)OCC(CC)CCCC", "note": "(stereo not drawn)", "outcome": "inactive"}
{"smiles": "C(=C(c1ccccc1)c1ccccc1)c1ccccc1", "outcome": "inactive"}
{"smiles": "Nc1ccc([N+](=O)[O-])cc1O", "outcome": "inactive"}
{"smiles": "Cc1cc(C)cc(O)c1", "outcome": "inactive"}
{"smiles": "c1ccc(B(c2ccccc2)c2ccccc2)cc1", "AC50": "13.9 µM (active)"}
{"smiles": "Oc1ccc(Nc2ccccc2)cc1", "AC50": "8.86 µM (active)"}
{"smiles": "CN(C)Cc1ccccc1O", "outcome": "inactive"}
{"smiles": "CC(Cc1ccc(O)c(O)c1)C(C)Cc1ccc(O)c(O)c1", "note": "(stereo not drawn)", "AC50": "0.705 µM (active)"}
{"biological_target": "Estrogen receptor (Homo sapiens) (UniProt P03372)", "test": "OT_ER_ERaERa_1440: Odyssey Thera (OT) 24-hour HEK293T Protein-Complementation Assay for Estrogen Receptor-alpha/-alpha Homodimer (AID 2283349);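 note: hits raise fluorescence above DMSO for agonists and antagonists alike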", "procedure,_shortened": "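Protein-fragment complementation between two human ERα ligand-binding domains (aa 310-547) in stably transfected HEK293T cells was monitored after 24 h treatment, using fluorescence intensity relative to vehicle controls.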"}
{"smiles": "Cc1ccc(S(=O)(=O)NCl)cc1", "outcome": "inactive"}
{"smiles": "C#C[C@]1(O)CC[C@H]2[C@@H]3CCc4cc(OC)ccc4[C@H]3CC[C@@]21C", "AC50": "17.1 µM (active)"}
{"smiles": "CCCCOc1ccc(N)cc1", "outcome": "inactive"}
{"smiles": "CC(CCl)OP(=O)(OC(C)CCl)OC(C)CCl", "note": "(stereo not drawn)", "outcome": "inactive"}
{"smiles": "CCCCC(CC)COP(=O)(O)OCC(CC)CCCC", "note": "(stereo not drawn)", "outcome": "inactive"}
{"smiles": "COC(=O)C1CCC(C(=O)OC)CC1", "note": "(stereo not drawn)", "outcome": "inactive"}
{"smiles": "CCCCCCOC(=O)c1ccccc1", "outcome": "inactive"}
{"smiles": "C(=C(c1ccccc1)c1ccccc1)c1ccccc1", "AC50": "43.1 µM (active)"}
{"smiles": "CCN(Cc1cccc(S(=O)(=O)O)c1)c1ccc(C(=C2C=CC(=[N+](CC)Cc3cccc(S(=O)(=O)O)c3)C=C2)c2ccc(O)cc2S(=O)(=O)[O-])cc1", "outcome": "inactive"}
{"smiles": "C1COCCN1", "outcome": "inactive"}
{"smiles": "Cc1cc(C)cc(O)c1", "outcome": "inactive"}
{"smiles": "CCCCCCC(C)OC(=O)CCCCC(=O)OC(C)CCCCCC", "note": "(stereo not drawn)", "outcome": "inactive"}
{"smiles": "O=C(OCCOCCOCCOC(=O)c1ccccc1)c1ccccc1", "outcome": "inactive"}
{"smiles": "O=S(=O)(O)c1ccc2ccccc2c1", "outcome": "inactive"}
{"smiles": "CCCCCCOC(=O)c1ccccc1O", "outcome": "inactive"}
{"smiles": "[Co]", "outcome": "inactive"}
{"smiles": "c1ccc(B(c2ccccc2)c2ccccc2)cc1", "AC50": "78.5 µM (active)"}
{"smiles": "CNC(=S)NC", "outcome": "inactive"}
{"smiles": "OC[C@@H](O)[C@@H](O)[C@H](O)[C@@H](O)CO", "outcome": "inactive"}
{"smiles": "CC/C=C\\CCOC(C)=O", "outcome": "inactive"}
{"smiles": "CN(C)Cc1ccccc1O", "outcome": "inactive"}
{"smiles": "CC(Cc1ccc(O)c(O)c1)C(C)Cc1ccc(O)c(O)c1", "note": "(stereo not drawn)", "AC50": "11.9 µM (active)"}
{"smiles": "CC(C)OC(=O)c1ccccc1C(=O)OC(C)C", "outcome": "inactive"}
